The whole screen tested about 330,000 compounds, of which about 5,800 (1.8%) were called active.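 The calls were made as follows: active = inhibition above about 50% at the single tested dose (limit read from the data); inactive = the rest.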 The entries come from a sample that favours actives as a whole.

Data on 98 compounds can be found in PubChem BioAssay AID2599 (Sanford-Burnham Center for Chemical Genomics, 2010).

In this assay the target is Sentrin-specific protease 6 (Homo sapiens) (UniProt Q9GZR1). Description: inhibition of human SENP6 catalytic domain – biochemical, luminescence, uHTS, primary screen (AID 2599).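 Also: plate controls were DMSO wells with enzyme for no effect and DMSO wells lacking enzyme for full effect.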 To be noted: Recombinant SENP6 catalytic domain, aminoluciferin luminescence; at 10 µM; hits give high values.
Chain of Sentrin-specific protease 6 (Homo sapiens) (Q9GZR1 628-1112 limits assumed): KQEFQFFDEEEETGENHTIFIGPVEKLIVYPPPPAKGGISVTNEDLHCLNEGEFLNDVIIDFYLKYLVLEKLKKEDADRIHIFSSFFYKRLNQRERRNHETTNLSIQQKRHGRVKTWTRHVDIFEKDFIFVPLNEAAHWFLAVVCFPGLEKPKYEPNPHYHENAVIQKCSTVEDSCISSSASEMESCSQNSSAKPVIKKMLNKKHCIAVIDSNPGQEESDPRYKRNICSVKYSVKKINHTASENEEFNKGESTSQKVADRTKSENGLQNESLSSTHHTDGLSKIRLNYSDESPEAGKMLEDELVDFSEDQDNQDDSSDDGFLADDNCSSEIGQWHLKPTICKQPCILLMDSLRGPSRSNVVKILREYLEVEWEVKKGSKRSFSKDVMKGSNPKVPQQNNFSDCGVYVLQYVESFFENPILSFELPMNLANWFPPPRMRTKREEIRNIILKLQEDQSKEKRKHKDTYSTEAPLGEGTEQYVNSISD
What is called inhibition is the change of the read-out against control, counted positive when it falls. In the case of `CN(Cc1ccccc1F)C(=O)C(Cc1ccccc1)NC(=O)c1ccccc1` (stereo not drawn), the inhibition was -9.94% (inactive).

Turning to `CCCc1cc(C(=O)Nc2ccc(C(=O)OC)cc2)cs1`, the inhibition was -4.63% (inactive).

With `Cc1nc2ccc(C(=O)N/N=C/c3ccc(O)cc3)cc2[nH]1`, the inhibition is -6.89% (inactive).

For the compound `COc1ccc(Nc2nc(-c3ccccc3)cs2)cc1`, the inhibition is 88.5% (active).

With `COc1ccc(C2=NN(c3nc4ccccc4s3)C(=O)C2)cc1`, the inhibition is 2.49% (inactive).

Regarding `CCOC(=O)C1(Cc2cccc(OC)c2)CCCN(S(=O)(=O)c2cccnc2)C1` (stereo not drawn), the inhibition is -9.47% (inactive).

As for `CCCCCCSc1ccc(-c2nc3ccc(Cl)cn3c2NCc2ccccc2)cc1`, the inhibition is -0.449% (inactive).

Consider `CC(=O)N(c1ccc2oc(=O)sc2c1)S(=O)(=O)c1ccc(C)cc1`, for which the inhibition is 15.9% (inactive).

For the compound `Oc1ccccc1-c1cc(-c2ccc(Cl)cc2)n[nH]1`, the inhibition was 89.2% (active).

For `Cc1cc2c(cc1C)N(Cc1ccccc1)C1=NCCCN12`, the inhibition was -12.7% (inactive).

For the compound `O=S(=O)(Nc1ccc2nc(N3CCOCC3)sc2c1)c1ccccc1`, the inhibition is -2.51% (inactive).

As for `COc1ccc(NC(=O)C2C3C=CC(C3)C2C(=O)NCc2ccccn2)c(OC)c1` (stereo not drawn), the inhibition was 10.4% (inactive).

As to `O=C(Nc1nccs1)C1CCN(S(=O)(=O)c2ccc(Cl)c(C(F)(F)F)c2)CC1`, the inhibition was -4.6% (inactive).

Turning to `CC1(C)OC(=O)C(=CNC(CO)C(=O)O)C(=O)O1` (stereo not drawn), the inhibition was -15.5% (inactive).

On to `COc1ccc(S(=O)(=O)N2CCC(C(=O)NCCC(=O)NCc3cccc(OC)c3)CC2)cc1`, for which the inhibition was 0.176% (inactive).

For the compound `COc1cccc(OCC(O)CNC(=O)c2oc3c(C)c(C)ccc3c2C)c1` (stereo not drawn), the inhibition is 95.6% (active).

With `COc1ccc(/C=C2\SC(=O)N(CCC(=O)NCCCn3ccnc3)C2=O)cc1`, the inhibition is 15.6% (inactive).

Regarding `COc1cccc(C(=O)Nc2nnc(S(=O)(=O)N3CCCCC3)s2)c1`, the inhibition is 0.355% (inactive).

`COc1ccc(N2CCN(CCCNC(=O)C3CCN(S(=O)(=O)N4CCOCC4)CC3)CC2)cc1`: the inhibition was 8.09% (inactive).

Consider `COc1ccc2nc(NC(=O)NC3CCCCC3)sc2c1`, for which the inhibition was 0.352% (inactive).

Take `Cc1ccc(C(=O)NNC2=Nc3cc([N+](=O)[O-])ccc3OC2)cc1`: the inhibition was -18.4% (inactive).

With `O=c1[nH]c(CN2CCOCC2)nc2cc(Cl)ccc12`, the inhibition was 0.886% (inactive).

In the case of `COc1ccc2oc(-c3cccc(NC(=O)CSc4ccc(Cl)cc4)c3)nc2c1`, the inhibition is -0.568% (inactive).

As for `O=C(Nc1ccc(Cl)cc1)Nc1ccc(C(=O)N2CCOCC2)cc1`, the inhibition is -8.3% (inactive).

For `O=C(Cc1ccc(S(=O)(=O)N2CCCC2)s1)NC1CCCCCC1`, the inhibition is -13.1% (inactive).

As for `COc1ccc(CCC(C)N2CCc3ccccc3C2)cc1` (stereo not drawn), the inhibition was -16.3% (inactive).

As for `Cc1cccc(-c2noc(-c3ccc(F)cc3)n2)c1`, the inhibition was 94.2% (active).

On to `O=c1ccc2cc(S(=O)(=O)Nc3ccccc3F)ccc2o1`, for which the inhibition was 16.4% (inactive).

`CCc1ccc(Oc2coc3cc(O)ccc3c2=O)cc1`: the inhibition was 14% (inactive).

As for `COc1ccc(-c2n[nH]c3c2CN(C(=O)c2ccc(F)cc2)CC3)cc1`, the inhibition was -10.3% (inactive).

On to `O=C(CCC(=O)OCC(F)(F)C(F)F)NCc1ccccc1`, for which the inhibition was -6.23% (inactive).

With `O=C(Nc1cccc(NC(=O)c2cccc(F)c2)c1)c1ccccc1`, the inhibition is -18.8% (inactive).

With `Cc1ccc(-n2[nH]c(C)c(/C=N/NC(=O)c3cccc([N+](=O)[O-])c3)c2=O)cc1C`, the inhibition is 27.4% (inactive).

As to `Clc1ccc(Nc2nc(-c3cccs3)cs2)nc1`, the inhibition is 35.3% (inactive).

Regarding `CC(=O)Nc1ccc(S(=O)(=O)Nc2nc3n(n2)C(c2ccccc2)CC(=O)N3)cc1` (stereo not drawn), the inhibition was -18.6% (inactive).

In the case of `CC(C)(C)Oc1ccccc1Nc1nc(NCCO)nc(N2CCCC2)n1`, the inhibition was -11% (inactive).

`Clc1ccc(-n2nnnc2-c2cnc(-c3ccccn3)nc2-c2cccs2)cc1`: the inhibition was 1.6% (inactive).

Regarding `O=C(c1ccc2nc(N3CCOCC3)sc2c1)N1CCN(c2ccc(Cl)cc2)CC1`, the inhibition is -6.6% (inactive).

For `O=C(Cc1ccc(F)cc1)N1CCN=C1SCc1cccc([N+](=O)[O-])c1`, the inhibition was 4.91% (inactive).

For `N#Cc1cccc(CSc2nnc(CCCO)n2-c2ccccc2)c1`, the inhibition was -0.983% (inactive).

`COc1ccc(OC)c(S(=O)(=O)N2CCCC(C(=O)NCCc3ccccc3)C2)c1` (stereo not drawn): the inhibition is -9.45% (inactive).

`O=C(O)c1ccc(N/N=C/c2ccc3ncccc3c2)cc1`: the inhibition was 101% (active).

For the compound `O=C(NC1CCCCC1)c1ccc(-c2ccc(Cl)cc2)o1`, the inhibition was -2.51% (inactive).

Regarding `Cc1nc(-c2ccc([N+](=O)[O-])cc2)c(-c2ccccc2)o1`, the inhibition was -20.8% (inactive).

In the case of `CC(NC(=O)C1CCC(CNc2c(N3CCOCC3)c(=O)c2=O)CC1)c1ccccc1` (stereo not drawn), the inhibition was -0.949% (inactive).

As to `CC(C)Cc1cc(C(=O)NCCc2ccccc2)no1`, the inhibition is 13% (inactive).

As for `CC(OC(=O)Cc1ccc(F)cc1)C(=O)N1CCc2ccccc21` (stereo not drawn), the inhibition is 8.22% (inactive).

For the compound `O=c1c2ccccc2ncn1/N=C/c1ccccc1`, the inhibition is 85.3% (active).

For `Cc1cccc(C)c1Nc1nnc(SCC(=O)Nc2sccc2C#N)s1`, the inhibition is 22.6% (inactive).

Consider `O=C(OCC(=O)N1CCN(c2ccccc2)CC1)c1ccc([N+](=O)[O-])s1`, for which the inhibition was 49.4% (inactive).

For the compound `Oc1ccc(N=Cc2sc3ccccc3c2Cl)cc1`, the inhibition was 65.7% (active).

As to `COC(=O)c1cccc(C(=O)N2CCC(CCC(=O)NCc3ccc(F)cc3)CC2)c1`, the inhibition is 2.77% (inactive).

In the case of `Cc1ccccc1C(OCCN(C)C)C1CCCCC1` (stereo not drawn), the inhibition is -10.8% (inactive).

`O=C(Nc1cccc(O)c1)c1ccc(C(=O)c2ccccc2)o1`: the inhibition is 2.68% (inactive).

On to `Cc1ccc(NC(=O)CSCC(=O)Nc2sccc2C#N)cc1`, for which the inhibition is 0.055% (inactive).

In the case of `Clc1ccc(-c2cc(-c3ccccn3)on2)c(Cl)c1`, the inhibition is 95.1% (active).

With `COc1ccc(CCNC(=O)CSCc2ccc(Br)cc2)cc1OC`, the inhibition is 1.68% (inactive).

Take `Cc1ccc(-c2ccnc3nc(Sc4ncc(C(F)(F)F)cc4Cl)nn23)cc1`: the inhibition is 3.77% (inactive).

As to `Nc1[nH][nH]c(=O)c1N=Nc1ccc2c(c1)OCO2`, the inhibition is 51.5% (active).

As to `COc1cc(C(=O)NCc2ccc3c(c2)cc(C)n3C)cc(OC)c1OC`, the inhibition is 1.27% (inactive).

In the case of `COc1ccc(S(=O)(=O)NC(C)C(=O)N2CCCCCC2)cc1` (stereo not drawn), the inhibition is -11.4% (inactive).

Take `O=C(/C=C/c1ccc2c(c1)OCO2)NCc1ccc(F)cc1`: the inhibition was 1.24% (inactive).

Take `COCCn1nnnc1C(c1cc2ccc(OC)cc2[nH]c1=O)N1CCc2ccccc2C1` (stereo not drawn): the inhibition is 72.7% (active).

For the compound `Cc1c(Cl)cccc1NC(=O)NCCCN1CCCC1=O`, the inhibition is 2.62% (inactive).

With `Cc1ccc(N/C=C/C(=O)c2ccccc2)cc1C`, the inhibition was 95.8% (active).

In the case of `O=C(CN1CCN(S(=O)(=O)c2cccc(Cl)c2)CC1)N1CCCCC1`, the inhibition is -12.8% (inactive).

As to `CCc1ccc(C(=O)OCC(=O)NCC(F)(F)F)cc1`, the inhibition is -1.8% (inactive).

For the compound `Cc1cnc(C(=O)OCC(=O)N2CCc3ccccc32)cn1`, the inhibition is 0.963% (inactive).

`O=C(O)C1OC(C(=O)O)C2C1C(F)(F)C2(F)F` (stereo not drawn): the inhibition was -10.3% (inactive).

For `Cc1c(NC(=O)CSCc2ccccc2)cccc1C(=O)O`, the inhibition was 9.84% (inactive).

With `COc1ccc(C(=O)Nc2cc(C)c(NC(=O)c3ccccc3OC)cn2)cc1`, the inhibition is 37.3% (inactive).

For `Cc1noc(C)c1C(=O)Nc1ccccn1`, the inhibition was -8.05% (inactive).

For the compound `COC(=O)c1sc(NC(=O)c2ccc(OC)cc2OC)nc1C`, the inhibition was 74% (active).

Turning to `O=C(Nc1ccccc1C(=O)Nc1ccncc1)c1ccc([N+](=O)[O-])cc1`, the inhibition was 58.6% (active).

In the case of `Cc1cnc(NC(=O)c2ccccn2)s1`, the inhibition is 88.5% (active).

Regarding `Nc1ccccc1/C=N\N=C/c1ccccc1N`, the inhibition is 60.6% (active).

In the case of `O=C(C1=C[C@H](c2coc3ccccc3c2=O)C[C@H](OCc2ccc(CO)cc2)O1)N1CCN(Cc2ccccc2)CC1`, the inhibition was -13.7% (inactive).

For `CCN(CC)S(=O)(=O)c1ccc(N2CCOCC2)c(NC(=O)C2CSC3(C)CCC(=O)N23)c1` (stereo not drawn), the inhibition is 4.82% (inactive).

For `Fc1ccc(COc2ccc(-c3nnco3)cc2)cc1`, the inhibition was 61.6% (active).

For `CCCn1nnnc1NCc1ccc(OC)cc1`, the inhibition is -1.58% (inactive).

`Cc1cc(NC(=O)Nc2ccccc2[N+](=O)[O-])no1`: the inhibition is 54% (active).

On to `CSc1ccccc1-c1nnc(-c2ccc(Cl)cc2)o1`, for which the inhibition is 26.3% (inactive).

As for `N#CCc1c(C#N)c(N)nc(N2CCCC2)c1C#N`, the inhibition is -5.83% (inactive).

Take `COc1ccc(C(=O)OCC(=O)c2cc(C)n(CC3CCCO3)c2C)cc1[N+](=O)[O-]` (stereo not drawn): the inhibition was -1.02% (inactive).

For the compound `CCCCN(CC)CCNC(=O)CCNC(=O)Cn1ccc2ccccc2c1=O`, the inhibition is -9.66% (inactive).

On to `Cc1cccc(Nc2nc3c(S(=O)(=O)c4ccccc4)nnn3c3ccccc23)c1C`, for which the inhibition is -2.12% (inactive).

As for `Cc1oc(-c2ccccc2Cl)[n+]([O-])c1C`, the inhibition is -2.99% (inactive).

`CCCn1c(SCC(=O)Nc2c(C)cccc2C)nnc1C(C)C`: the inhibition was -9.77% (inactive).

Take `Cc1cc(Nc2ccc(Br)cc2)nc2ccccc12`: the inhibition was 0.575% (inactive).

As to `COc1cc(NC(=O)CSc2ccc(-c3cccnc3)nn2)cc(OC)c1`, the inhibition was 4.11% (inactive).

On to `Cc1nnc(NC(=O)/C=C/c2ccco2)s1`, for which the inhibition is -18.6% (inactive).

For the compound `Cn1ncc2c(NNC(=O)Cc3cccc4ccccc34)ncnc21`, the inhibition was -8.95% (inactive).

On to `O=C(CC(c1ccccc1)c1ccccc1)NCC(O)c1ccc([N+](=O)[O-])cc1` (stereo not drawn), for which the inhibition was -31.1% (inactive).

Consider `COc1cccc(NC(=O)N2CCC(NC(=O)C(Cc3cccc(C)c3)NC(C)=O)CC2)c1` (stereo not drawn), for which the inhibition is 20.6% (inactive).

Take `O=C(/C=C/c1ccco1)Nc1ccc(Oc2ccccc2)cc1`: the inhibition was 80.1% (active).

Regarding `CC(=O)N(C1=C(Cl)C(=O)c2ccccc2C1=O)c1ccc(C(=O)O)cc1`, the inhibition was 81.4% (active).

Take `O=C(CCC(=O)n1ncc2ccccc21)NCc1ccccc1Cl`: the inhibition is 15.9% (inactive).

Regarding `CCOC(=O)c1cnc(COc2ccccc2Cl)[nH]c1=O`, the inhibition was -27.6% (inactive).
